Structures are written as SMILES. Inconclusive results are not listed. Where a call stands in place of a potency, no number is given. Calls of active or inactive are those of the source. The call rests on the fitted dose curve; in most records, active means well fitted cell-killing curve with a large enough effect; inconclusive means small, poorly fitted or top-dose-only effect; inactive means flat fitted curve, though single readings scatter.
Potency means the concentration at half of the fitted maximal effect.

This test is described as follows: Cell Viability - LYMP2-007 (AID 979).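 Further: cells exposed to compound for 24 h before reading; nearly all actives have a fitted effect of over 60% in size.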 The settings on record: LYMP2-007 lymphoblastoid cell viability; series mostly up to 92.2 µM. An excerpt:
NIH Chemical Genomics Center [NCGC]
NIH Molecular Libraries Screening Centers Network [MLSCN]
National Institutes of Environmental Health Sciences [NIEHS]
National Toxicology Program [NTP]
We have developed a 1536-well cell-based assay for quantitative high throughput screening (qHTS) against a number of cell lines to determine in vitro cytotoxicity of small molecules. This particular assay uses a human lymphoblastoid cell line (LYMP2-007) purchased from Coriell Institute for Medical Research.
NCGC Assay Protocol Summary:
The CellTiter-Glo luminescent cell viability assay (Promega) is a homogeneous method to measure the number of viable cells in culture. The end point readout of this assay is based on quantitation of intracellular ATP, an indicator of metabolic activity, using the luciferase reaction. Luciferase catalyzes the oxidation of beetle Luciferin to oxyluciferin and light in the presence of ATP. The luminescent signal is proportional to amount of ATP present.
Using the CellTiter-Glo luminescent cell viability assay, the amount of cellular ATP was measured in the lymphoblastoid cell line with complete culture medium following compound treatment for 24 hours. The assay was performed in opaque white Kalypsys 1536-well plates. In the screen, tetraoctylammonium bromide was used as positive control. Library compounds were measured for their ability to cause acute toxicity in the cell line, as reflected by a decrease in intracellular ATP levels, in a concentration-dependent manner. […] AC50 values were determined from concentration-response data modeled with the standard Hill equation.
qHTS protocol for CellTiter Glo lymphoblastoid cellular assay
[Step] [Parameter] [Value] [Description]
1. Reagent; 5 uL; 2500 lymphoblastoid cells/well
2. Time; 5 hr; 37 C incubation
4. Controls; 23 nL; Tetraoctylammonium bromide 6.4pM to 92 uM
5. Time; 24 hr; 37 C incubation
6. Reagent; 5 uL; CellTiter Glo reagent
7. Time; 30 min; Room Temperature
8. Detection; Luminescence; Viewlux plate reader
Keywords: cell viability, cytotoxicity, lymphoblastoid cell line, luminescence, NTPHTS, NTPHTS_NCGC, NIEHS, DSSTox, MLSMR, MLSCN, NIH Roadmap, qHTS, NCGC
On to `ClC(Cl)Cl`, for which the Potency entry is “inactive”.
As for `Cc1ncc[nH]1`, the Potency entry is “inactive”.
`Oc1ccc(/C=C/c2cc(O)cc(O)c2)cc1`: the Potency entry was “inactive”.
For `CC/C=C\C/C=C\C/C=C\CCCCCCCC(=O)O`, the Potency is 39.8 µM (active).
The entry for `C[C@H](CCC(=O)O)[C@H]1CC[C@H]2[C@@H]3CC[C@@H]4C[C@H](O)CC[C@]4(C)[C@H]3C[C@H](O)[C@]12C` is “inactive”; for `Nc1ccc(N=Nc2ccccc2)c(N)n1` it is “inactive”; for `OCc1ccccc1` it is “inactive”.
As to `O=c1n(CC2CO2)c(=O)n(CC2CO2)c(=O)n1CC1CO1` (centres undefined), the Potency was 39.8 µM (active).
As for `C=C1C(CCl)(CCl)C2(Cl)C(Cl)C(Cl)C1(Cl)C2(Cl)Cl` (centres undefined), the Potency was 39.8 µM (active).
The entry for `[O-][N+](=Nc1ccccc1)c1ccccc1` is “inactive”.
`CCOC(C)OCC`: the Potency result was “inactive”.
In the case of `CCCCO`, the Potency result is “inactive”.
Regarding `CCCCC`, the Potency result is “inactive”.
As for `CC[C@H]1OC(=O)[C@H](C)[C@@H](O[C@H]2C[C@@](C)(OC)[C@@H](O)[C@H](C)O2)[C@H](C)[C@@H](O[C@@H]2O[C@H](C)C[C@H](N(C)C)[C@H]2O)[C@](C)(O)C[C@@H](C)CN(C)[C@H](C)[C@@H](O)[C@]1(C)O`, the Potency entry was “inactive”.
Consider `OCl`, for which the Potency result is “inactive”.
The result for `Nc1nccs1` reads “inactive”; that for `Cc1ccc(S(=O)(=O)O)cc1C`, “inactive”; that for `COC(=O)c1ccccc1O`, “inactive”.
For the compound `C[C@H](CCC(=O)O)[C@H]1CC[C@H]2[C@@H]3[C@H](O)C[C@@H]4C[C@H](O)CC[C@]4(C)[C@H]3C[C@H](O)[C@]12C`, the Potency entry is “inactive”.
Turning to `CC1=CC(=O)NS(=O)(=O)O1`, the Potency result was “inactive”.
`O=P(O)(O)O`: the Potency entry was “inactive”.
As for `CC1=CCC2CC1C2(C)C` (centres undefined), the Potency result is “inactive”.
Take `c1ccc2ccccc2c1`: the Potency entry is “inactive”.
As to `Nc1ncnc2c1ncn2[C@H]1CC[C@@H](CO)O1`, the Potency result is “inactive”.
Regarding `NC(N)=O`, the Potency result was “inactive”.
In the case of `C/C=C/C=C/C(=O)O`, the Potency entry is “inactive”.
For the compound `CC(C)(C)CC(C)(C)c1ccc(OCCO)cc1`, the Potency result was “inactive”.
The result for `CC(C)O` reads “inactive”; that for `OC[C@H]1O[C@@H]2O[C@H]3[C@H](O)[C@@H](O)[C@@H](O[C@H]4[C@H](O)[C@@H](O)[C@@H](O[C@H]5[C@H](O)[C@@H](O)[C@@H](O[C@H]6[C@H](O)[C@@H](O)[C@@H](O[C@H]7[C@H](O)[C@@H](O)[C@@H](O[C@H]1[C@H](O)[C@H]2O)O[C@@H]7CO)O[C@@H]6CO)O[C@@H]5CO)O[C@@H]4CO)O[C@@H]3CO`, “inactive”.
The entry for `OCC(O)CO` is “inactive”; for `CO/N=C(/C(=O)N[C@@H]1C(=O)N2C(C(=O)O)=C(COC(N)=O)CS[C@H]12)c1ccco1` it is “inactive”; for `OB(O)O` it is “inactive”.
The result for `CO` reads “inactive”; that for `NCCN`, “inactive”.

The values above are taken from PubChem BioAssay (NCATS).
